Measured values as given in the supplement of paper PMC6089552.
± gives the standard deviation of the averaged measurements. The whole screen tested about 3,200 compounds, of which about 300 (9.4%) showed activity. Only a selection was taken, and actives are over-represented in it overall.

Test system: A673/TR/shEF
Assay: cell viability (LOESS-normalised, relative to median of negative controls) (log2 ratio); higher = more viable cells (less compound effect), active = hit call of the paper (over 3 MAD below the median)
Conditions: treatment time: 72 h
Summary of the method: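 A673/TR/shEF Ewing sarcoma cells (1,500 per well, 384-well plates) were grown with or without doxycycline to induce EWS-FLI1 shRNA knockdown, starting 24 h before compounds. Library compounds at two or more concentrations, with DMSO controls, were added for three days. Cell viability was read by CellTiter-Glo luminescence on an Envision reader, then LOESS-corrected per plate, divided by the median of negative controls and log2-transformed. Hits were wells at least three median absolute deviations from the median of all screened wells.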

[1] = 0.25 µM, library screen: screen1, EWS-FLI1 expression: high (no doxycycline)
[2] = 0.25 µM, library screen: screen1, EWS-FLI1 expression: low (doxycycline-induced shRNA knockdown)
[3] = 2.5 µM, library screen: screen1, EWS-FLI1 expression: high (no doxycycline)
[4] = 2.5 µM, library screen: screen1, EWS-FLI1 expression: low (doxycycline-induced shRNA knockdown)
[5] = 0.25 µM, library screen: screen2, EWS-FLI1 expression: high (no doxycycline)
[6] = 0.25 µM, library screen: screen2, EWS-FLI1 expression: low (doxycycline-induced shRNA knockdown)
[7] = 2.5 µM, library screen: screen2, EWS-FLI1 expression: high (no doxycycline)
[8] = 2.5 µM, library screen: screen2, EWS-FLI1 expression: low (doxycycline-induced shRNA knockdown)
[9] = 0.103 µM, library screen: screen3, EWS-FLI1 expression: high (no doxycycline)
[10] = 0.103 µM, library screen: screen3, EWS-FLI1 expression: low (doxycycline-induced shRNA knockdown)
[11] = 0.308 µM, library screen: screen3, EWS-FLI1 expression: high (no doxycycline)
[12] = 0.308 µM, library screen: screen3, EWS-FLI1 expression: low (doxycycline-induced shRNA knockdown)
[13] = 0.926 µM, library screen: screen3, EWS-FLI1 expression: high (no doxycycline)
[14] = 0.926 µM, library screen: screen3, EWS-FLI1 expression: low (doxycycline-induced shRNA knockdown)
[15] = 2.8 µM, library screen: screen3, EWS-FLI1 expression: high (no doxycycline)
[16] = 2.8 µM, library screen: screen3, EWS-FLI1 expression: low (doxycycline-induced shRNA knockdown)
[17] = 8.3 µM, library screen: screen3, EWS-FLI1 expression: high (no doxycycline)
[18] = 8.3 µM, library screen: screen3, EWS-FLI1 expression: low (doxycycline-induced shRNA knockdown)
[19] = 25 µM, library screen: screen3, EWS-FLI1 expression: high (no doxycycline)
[20] = 25 µM, library screen: screen3, EWS-FLI1 expression: low (doxycycline-induced shRNA knockdown)

Measured: cell viability (log2)

CC(C)CC1NC(=O)CNC1=O (centres undefined)
inactive: [1] 0.138 | [2] 0.0779 | [3] 0.0859 | [4] 0.0262

Oc1ccc2c(c1)O[C@H](c1ccc(O)c(O)c1)[C@@H](O)C2
inactive: [1] 0.0741 | [2] -0.0244 | [3] 0.0985 | [4] 0.085

COc1cc(O)c2c(=O)cc(-c3ccc(OC)c(-c4c(O)cc(O)c5c(=O)cc(-c6ccc(O)cc6)oc45)c3)oc2c1
inactive: [1] 0.0329 | [2] 0.0664 | [3] 0.144 | [4] -0.0351

CC(=O)OCC(=O)[C@@]1(O)CC[C@H]2[C@@H]3CC[C@@H]4C[C@H](OC(C)=O)CC[C@]4(C)[C@H]3C(=O)C[C@@]21C
inactive: [1] 0.118 | [2] 0.0343 | [3] 0.0611 | [4] -0.0696

NC(CCC(=O)NCS(=O)(=O)O)C(=O)O (centres undefined)
inactive: [5] 0.192 | [6] 0.0399 | [7] 0.0879 | [8] 0.0533

N/C(=N/c1nc2ccccc2o1)NC(=O)c1cccc(Br)c1
inactive: [1] 0.0693 | [2] -0.0125 | [3] 0.162 | [4] -0.0831

CN(Cc1ccccc1)C(=O)C=Cc1ccc([N+](=O)[O-])cc1
inactive: [1] 0.0837 | [2] 0.078 | [3] 0.013 | [4] 0.137

COc1ccc(OC)c(C2NC(=S)NC(C)=C2C(=O)Nc2ccccc2Cl)c1 (centres undefined)
inactive: [1] 0.0287 | [2] 0.0702 | [3] 0.112 | [4] 0.148

COc1cccc2c1C(=O)c1c(O)c3c(c(O)c1C2=O)C[C@@](O)(C(=O)CO)C[C@@H]3O[C@H]1C[C@H](N)[C@@H](O)[C@H](C)O1
active: [9] -0.347 | [10] -0.195 | [11] -1.12 | [12] -0.399 | [13] -1.58 | [14] -0.41 | [15] -3.26 | [16] -1.19 | [17] -4.26 | [18] -4.27 | [19] -4.26 | [20] -4.25

CC(=O)[C@]1(O)Cc2c(O)c3c(c(O)c2[C@@H](O[C@H]2C[C@H](N)[C@H](O)[C@H](C)O2)C1)C(=O)c1ccccc1C3=O
active: [5] -2.37 | [6] -0.307 | [7] -3.12 | [8] -0.984

COc1cccc2c1C(=O)c1c(O)c3c(c(O)c1C2=O)C[C@@](O)(C(=O)CO)C[C@@H]3O[C@H]1C[C@H](N)[C@H](O)[C@H](C)O1
inactive: [9] -0.177 | [10] -0.0878
active: [11] -0.86 | [12] -0.36 | [13] -1.59 | [14] -0.403 | [15] -2.62 | [16] -1.5 | [17] -4.26 | [18] -4.27 | [19] -4.05 | [20] -4.25

COc1cccc2c1C(=O)c1c(O)c3c(c(O)c1C2=O)C[C@@](O)(C(C)=O)C[C@@H]3O[C@H]1C[C@H](N)[C@H](O)[C@H](C)O1
active: [9] -0.695 | [5] -1.6 | [6] -0.269 | [11] -1.27 | [12] -0.403 | [13] -2.5 | [14] -0.592 | [7] -2.54 | [8] -0.371 | [15] -3.11 | [16] -1.48 | [17] -4.09 | [18] -3.66 | [19] -4.26 | [20] -4.25
-0.133 ± 0.18: [10]

Cc1cccc(-n2ncc3c(N4CCCC4)ncnc32)c1
inactive: [1] 0.069 | [2] 0.0339 | [3] 0.118 | [4] 0.0767

COc1cc(-c2oc3c(OC)c(O)cc(O)c3c(=O)c2O)ccc1O
inactive: [1] 0.0554 | [2] 0.0375 | [3] 0.0118 | [4] 0.0806

COc1ccc(OC)c(CN2CCN(Cc3c[nH]c4ccccc34)CC2)c1
inactive: [1] 0.113 | [2] 0.0685 | [3] 0.072 | [4] 0.0923

C[C@@H](O)[C@H]1C(=O)N2C(C(=O)[O-])=C(SC3Cn4cnc[n+]4C3)[C@H](C)[C@H]12 (some centres undefined)
inactive: [9] 0.0935 | [10] 0.0362 | [11] 0.108 | [12] 0.0849 | [13] 0.0657 | [14] 0.0643 | [15] 0.107 | [16] 0.0482 | [17] 0.0477 | [18] 0.0712 | [19] 0.131 | [20] 0.0731

CN=c1nc(C2C=CC=CC2)n(C2C=CC=CC2)s1 (centres undefined)
inactive: [5] 0.18 | [6] 0.0729 | [7] 0.119 | [8] 0.0881

C/C(=C\CO)CCC[C@H](C)CCC[C@H](C)CCCC(C)C
inactive: [1] 0.0657 | [2] 0.0273 | [3] 0.135 | [4] -0.104

CCCCC[C@@H](CC(=O)O)C(=O)O
inactive: [1] 0.0401 | [2] 0.147 | [3] 0.16 | [4] 0.126

CO[C@H]1C=CC2CCN3CCC4=C(CC(=O)OC4)[C@]23C1 (some centres undefined)
inactive: [5] 0.124 | [6] 0.124 | [7] 0.0895 | [8] 0.152

CC1(C)OC(=O)C=C[C@@]2(C)C1C[C@@H](O)[C@]1(C)C2CC[C@@]2(C)[C@H](c3ccoc3)OC(=O)C3OC321 (some centres undefined)
inactive: [1] 0.0796 | [2] 0.0686 | [3] 0.159 | [4] 0.0743

Cc1nc2ccc(NC(=S)N3CCCC3)cc2nc1C
inactive: [1] -0.0193 | [2] 0.0405 | [3] 0.0212 | [4] 0.0752

CC1=C(C(=O)Nc2cccc(Cl)c2)C(c2cccs2)NC(=S)N1 (centres undefined)
inactive: [1] 0.0938 | [2] 0.0927 | [3] 0.145 | [4] 0.108

O=C(Nc1cccc(Cl)c1)/C(=C\c1ccco1)NC(=O)c1cccs1
inactive: [1] -0.0172 | [2] 0.0581 | [3] 0.0419 | [4] 0.0226

Cc1cn2c(=O)c3ccccc3nc2nc1Nc1ccccc1C(=O)O
inactive: [1] 0.138 | [2] 0.0987 | [3] 0.0749 | [4] 0.0532

O=C1C=CC2=C3c4cc(O)c(O)cc4CC3(O)COC2=C1 (centres undefined)
inactive: [1] 0.163 | [2] 0.195 | [3] 0.225 | [4] 0.28

COc1ccc(C2COc3c(ccc(O)c3OC)C2)c(OC)c1O (centres undefined)
inactive: [1] 0.108 | [2] 0.0205 | [3] 0.0667 | [4] -0.00772

COc1cc(OC)c2c(=O)c(-c3ccccc3)coc2c1
inactive: [1] 0.0176 | [2] 0.0621 | [3] 0.0815 | [4] 0.1

CS(=O)(=O)CCNCc1ccc(-c2ccc3ncnc(Nc4ccc(OCc5cccc(F)c5)c(Cl)c4)c3c2)o1
inactive: [9] 0.145 | [10] 0.0528 | [11] 0.146 | [12] 0.112 | [13] 0.139 | [14] 0.114 | [15] 0.0651 | [16] 0.113 | [17] 0.0899 | [18] 0.0389 | [19] 0.0387 | [20] 0.0962

CN(C)C/C=C/C(=O)Nc1cc2c(Nc3ccc(F)c(Cl)c3)ncnc2cc1O[C@H]1CCOC1
active: [19] -1.35 | [20] -1
inactive: [9] -0.033 | [10] 0.00738 | [11] -0.0507 | [12] -0.00854 | [13] 0.0161 | [14] -0.000186 | [15] 0.00307 | [16] -0.0241 | [17] -0.0486 | [18] -0.0662

C=CC(=O)Nc1cc2c(Nc3ccc(F)c(Cl)c3)ncnc2cc1OCCCN1CCOCC1
inactive: [9] 0.0394 | [10] 0.0254 | [11] -0.016 | [12] 0.0224 | [13] -0.0215 | [14] -0.0107 | [15] -0.0981 | [16] -0.0776 | [18] -0.0307
active: [17] -0.188 | [19] -0.199 | [20] -0.281

COc1cc2c(Nc3ccc(Br)cc3F)ncnc2cc1OCC1CCN(C)CC1
inactive: [9] -0.0043 | [10] 0.0398 | [11] -0.0447 | [12] 0.068 | [13] 0.0443 | [14] 0.0503 | [15] -0.0379 | [16] 0.00456 | [17] -0.00527 | [18] -0.0123 | [19] -0.0986 | [20] -0.0825

COc1cc2ncnc(Nc3ccc(F)c(Cl)c3)c2cc1OCCCN1CCOCC1
inactive: [9] 0.066 | [10] 0.0855 | [11] 0.103 | [12] 0.0493 | [13] 0.114 | [14] 0.0535 | [15] 0.136 | [16] 0.0991 | [17] 0.00987 | [18] 0.0751 | [19] -0.0152 | [20] 0.0721

COc1cc2c(N3CCN(C(=O)Nc4ccc(OC(C)C)cc4)CC3)ncnc2cc1OCCCN1CCCCC1
inactive: [9] -0.0129 | [10] -0.0538 | [11] -0.0428 | [12] -0.0392 | [13] -0.0343 | [14] -0.0604 | [15] 0.0597 | [16] 0.0175 | [17] 0.0441 | [18] 0.0441 | [19] -0.0915 | [20] 0.0601

CCCCCCCCCCCCCCCC(=O)NCC(COP(=O)([O-])OCC[N+](C)(C)C)OCC (centres undefined)
inactive: [5] 0.198 | [6] 0.0364 | [7] 0.0761 | [8] -0.0192
